In all, about 60,000 compounds went through this assay and about 65 (0.1%) were called active. The call rests on the fitted dose curve; in most records, active means well fitted inhibition curve with a large enough effect; inconclusive means small, poorly fitted or top-dose-only effect; inactive means no such curve, though single readings can be large or run the other way. This excerpt belongs to a sample that is enriched for actives. Non-standard residues stand in square brackets, D forms with d. Residues, ends and D or L forms follow the SMILES beside them. ξ: configuration not given here. ξV = CC(C)C(N)C(=O)O
The compounds below were run against Ubiquitin carboxyl-terminal hydrolase 2 (Homo sapiens) (UniProt O75604) (assay: qHTS Assay for Inhibitors of Ubiquitin-specific Protease USP2a). Conditions: USP2a enzymatic assay; Potency: qHTS inhibition; series mostly up to 38.3 µM.
Text: NIH Molecular Libraries Screening Centers Network [MLSCN]
NIH Chemical Genomics Center [NCGC]
PI Name: Nicholson, Ben. Progenra Inc, Malvern, PA
Homeostasis of cellular proteins is maintained through a combination of synthesis and degradation. The pathway that accounts for the majority of protein degradation is the ubiquitin-proteasomal pathway. Ubiquitin (Ub) is highly conserved in all cells and the generation of a multi-Ub chain typically targets proteins for degradation by the proteasome. However, ubiquitination is highly reversible and dynamic. Deubiquitination, the reverse process, is catalyzed through the action of enzymes referred to as isopeptidases or deubiquitinating enzymes (DUBs). This group of enzymes is collectively responsible for maintaining adequate pools of free ubiquitin and regulating the ubiquitination status of cellular proteins. The class of DUBs referred to as the ubiquitin-specific proteases (USP) family functions endoproteolytically to cleave Ub chains from a wide range of protein substrates. USP2a deubiquitinates fatty acid synthase (FASN) which has recently been identified as an emerging oncology target. To identify inhibitors of USP2a a cell-free assay was employed.
The reporter enzyme chosen is phospholipase A2 (PLA2), which has an absolute requirement for a free amino terminus. Thus, fusion of a UBL to the N-terminus of PLA2 inactivates PLA2. When the UBL-PLA2 reporter enzyme is cleaved by USP2, the activated reporter can subsequently act on its substrate, which is the commercially available NBD C6-HPC (Invitrogen). Thus, this coupled assay gives a fluorescent read-out, which is generated through the cleavage of the PLA2 reporter enzyme. The assay, developed by Progenra, Inc. uses Ub-PLA2 and USP2a at near equal and low (nM) amounts and has been licensed for sale by LifeSensors, Inc. as the Ub-IsoPro1 kit.
NCGC Assay Protocol Summary:
The assay buffer, prepared fresh at the day of the assay, contains 20mM Tris-HCl pH 8.0, 2mM CaCl2, 2mM beta-Mercaptoethanol, 0.1% DMSO. 3ul of 40nM (20nM final) USP2 core, which is stored on ice, is dispensed into a medium-binding black solid Kalypsys 1,536 well plate using the Kalypsys dispenser. The assay plate is then pinned with 23nL compound with the Kalypsys pintool in columns 5-48. The controls are pinned as follows: column 1&2 two-fold dilutions of 2M NEM in duplicate; column 3 DMSO; column 4 2M NEM (final concentration 38.2mM). The assay plate is incubated at RT for 30min. Subsequently, 3uL of 40nM (20nM final) Ub-PLA2 and 40uM (20uM final) NBD C6-HPC (stored on ice and protected from light) were dispensed into the plate using the Kalypsys dispenser. Plates were read immediately (0 Hour) on an Envision (Perkin Elmer) plate reader using the following wavelengths Ex 460nm /Em 535nm. Then, the assay plates were incubated for 2.5 hours and read again on the Envision using the same settings
Data were normalized to the to AC100 inhibition (NEM). Concentration-response curves were fitted to the normalized data and the concentration-response curves were then classified based on curve quality (r2), response magnitude and degree of measured activity. The time zero reading was used to flag fluorescence artifacts.
Keywords: ubiquitination, deubiquitination, proteases, profluorescent, MLSMR, MLSCN, NIH Roadmap, qHTS, NCGC
Further: nearly all actives have a fitted effect of over 60% in size.

Ubiquitin carboxyl-terminal hydrolase 2 (Homo sapiens), sequence (O75604 whole entry, looked up): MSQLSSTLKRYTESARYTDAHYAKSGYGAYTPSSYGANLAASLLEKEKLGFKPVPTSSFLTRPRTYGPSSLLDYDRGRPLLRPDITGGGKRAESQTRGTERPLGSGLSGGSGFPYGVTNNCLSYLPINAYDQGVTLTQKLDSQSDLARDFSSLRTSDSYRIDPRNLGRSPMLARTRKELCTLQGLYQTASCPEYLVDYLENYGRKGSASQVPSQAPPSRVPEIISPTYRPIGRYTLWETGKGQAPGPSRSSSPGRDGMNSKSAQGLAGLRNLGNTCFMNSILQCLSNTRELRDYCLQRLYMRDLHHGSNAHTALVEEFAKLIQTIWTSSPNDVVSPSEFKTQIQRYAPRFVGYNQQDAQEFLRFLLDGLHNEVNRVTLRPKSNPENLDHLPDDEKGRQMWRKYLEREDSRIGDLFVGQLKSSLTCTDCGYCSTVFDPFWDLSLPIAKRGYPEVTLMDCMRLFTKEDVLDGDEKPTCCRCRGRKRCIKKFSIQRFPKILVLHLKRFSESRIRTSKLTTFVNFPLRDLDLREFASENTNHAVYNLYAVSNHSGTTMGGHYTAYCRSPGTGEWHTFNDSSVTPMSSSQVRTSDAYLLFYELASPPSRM

Activity change, negative = inhibition, inactive:
Cc1ccc(N(C(=O)CC2NC(=O)NC2=O)C2(C(=O)NC3CCCC3)CCCCC2)cc1 (stereo not given)
COC(=O)Nc1ncc(CN2C(=O)c3ccccc3C2=O)s1
Nc1nc2[nH]c(=O)c(=O)[nH]c2c(=O)[nH]1
CC(NC(=O)Nc1ccccc1)c1ccccc1 (stereo not given)
O=C(O)C(O)[C@@](O)(Cc1ccc(O)cc1)C(=O)O (stereo not given in full)
CS(=O)(=O)N1CCC2(CCN(c3ccncc3)CC2)CC1
Cn1c(=O)c2cn(-c3cccc4ccccc34)cc2n(C)c1=O
O=C(NCc1ccc2c(c1)OCO2)c1cc2c(s1)CS(=O)(=O)C2
Cc1ccc2c(CSc3nncs3)cc(=O)oc2c1
CSc1ccc(S(=O)(=O)Nc2cccc(F)c2)cc1
Cc1nc2nc(COc3ccccc3)[nH]n2c(=O)c1C
CC(=O)OCC(=O)[C@@]1(O)CCC2C3CCC4=CC(=O)CC[C@@]4(C)[C@]3(F)C(O)C[C@]21C (stereo not given in full)
COc1ccc(OC)c(NC(=O)CSc2nc(N)c(-c3ccccc3)c(=O)[nH]2)c1
Oc1cc(O)c2c(c1)OC(c1ccc(O)c(O)c1)C(O)C2 (stereo not given)
Fc1cccc(/C=N\N=C/c2cccc(F)c2)c1
CCN(Cc1ccncc1)C(=O)c1cccc(S(=O)(=O)N2CCOCC2)c1
CC(=O)OCC(=O)C1CCC2C3CCC4=CC(=O)CC[C@@]4(C)C3CC[C@]12C (stereo not given in full)
CCCNc1ncnc2sc(C)c(C)c12
CN1CCC2(CC1)CCN(S(=O)(=O)c1ccccc1)CC2
COC(=O)[C@H](Cc1ccccc1)NC(=O)N1CC(C)OC(C)C1 (stereo not given in full)
O=C(O)C1CCN1C1CCCCC1 (stereo not given)
O=C(NCCCN1CCCCCC1)C1CC(=O)N(C2CCCC2)C1 (stereo not given)
CCOC(=O)Cc1csc(NC(=O)C(C)(C)C)n1
CCOC(=O)C1CCN(C(=O)Cc2c(C(=O)O)[nH]c3ccccc23)CC1
O=C(Cn1c(=O)sc2ccccc21)Nc1ccc2c(c1)OCCO2
CN1CC(=O)N=C1N
CC(C)NC(=O)N1CCC2(CC1)CCN(C(=O)c1cccn1C)CC2
Cn1cc(-c2nc3cnc(N4CCNCC4)nc3n(CCC#N)c2=O)c2ccccc21
CC(C)OCCCNC(=O)C1CC(=O)N(C2CCCCCCC2)C1 (stereo not given)
CCCCN(C)Cc1c(C)[nH]c2ccc(Cl)cc2c1=O
COc1ccc(CCC(=O)c2c(O)cc(OC3OC(CO)C(O)C(O)C3O[C@@H]3OC(C)C(O)C(O)C3O)cc2O)cc1O (stereo not given in full)
c1csc(-c2cn3c(n2)SCC3)c1
CC1(C)CC(=O)C=C(NCCCN2CCCC2=O)C1
O=C(NCCSc1ccccc1)c1ccco1
O=c1c(-c2cc(F)cc(F)c2)nc2cnc(Oc3ccccc3)nc2n1C[C@H]1CCCO1
CCC1CCCCN1C(=O)Nc1cccc(NC(=O)N2CCCCC2CC)c1 (stereo not given)
CC(C)C1=CC2=CC[C@@H]3[C@](C)(CO)CCC[C@]3(C)C2CC1 (stereo not given in full)
CC1(C)OC2CC(=O)OC[C@@]23C1CC(=O)[C@]1(C)C3CC[C@@]2(C)C(c3ccoc3)OC(=O)C3O[C@@]321 (stereo not given in full)
CC(=O)Nc1ccn(Cc2c(F)cccc2Cl)n1
O=C(NCc1ccc(Cl)c(Cl)c1)c1cccnc1 8.48% [at 7.66 µM]
CCN(CC)S(=O)(=O)c1ccc(NC(=O)CN(c2cccc(F)c2)S(C)(=O)=O)cc1
COc1ccc(N2CCN(CCNC(=O)c3nnc(Cc4c(F)cccc4Cl)o3)CC2)cc1
CC(=O)OC1CCC2(O)CC1(C)CCC1C2CC1(C)C (stereo not given)
O=C(Nc1cccc(F)c1)N1CC2(CCN(C(=O)c3csnn3)CC2)C1
CCOC(=O)C1Cn2c(nc3c(c2=O)C(C)(CC)Cc2ccccc2-3)S1 (stereo not given)
COc1ccc(CNC2CCCCC2)cc1
COC1C[C@@H](O[C@@H]2C(C)C(=O)OC(C)C(C)C(O)C(C)C(=O)[C@@]3(CO3)CC(C)C(OC3OC(C)CC(N(C)C)C3O)C2C)OC(C)[C@@H]1O (stereo not given in full)
O=C(CN1CCOCC1)Nc1c(-c2ccccc2)c2cc(Br)ccc2[nH]c1=O
Cc1nnc(SCCCn2c(N3CCCCC3)nc3c2c(=O)[nH]c(=O)n3C)s1
FC(F)(F)c1ccccc1-c1nc(-n2ccnc2)c2ccccc2n1
O=C(Nc1ccc2c(c1)OCO2)C1CC(c2c(F)cccc2Cl)=NO1 (stereo not given)
O=C1OC(C(O)CO)C(O)=C1O (stereo not given)
C=C1C(=O)C23C(O)C1CCC2[C@]12COC3(O)C(O)C1C(C)(C)CC[C@H]2O (stereo not given in full)
Cc1nnc(SCC(=O)NCCOc2ccc(Cl)cc2)n1-c1ccccc1
CS(=O)(=O)N1CCC2(CC1)CN(Cc1cc(C(F)(F)F)cc(C(F)(F)F)c1)C2
C=C1C([C@@]2(C)C(OC(C)=O)CC(=O)O[C@@](C)(COC(C)=O)C2CC(=O)OC)C(OC=O)C(OC(=O)C(O)C(C)CC)[C@]2(C)C(c3ccoc3)CC(=O)C12O (stereo not given in full)
CC(=O)Nc1ccc(S(=O)(=O)N2CCC(N(C)CCC(C)C)CC2)cc1
COC(=O)c1cccc(NC(=O)CN2CCC(NC(=O)c3cc(OC)c(OC)c(OC)c3)CC2)c1
O=C1NS(=O)(=O)c2ccccc21
O=C1CCC(=O)N1CCOP1(=O)COc2ccccc2OC1
CCc1ccc2oc(=O)cc(CN3CCCCC3C)c2c1 (stereo not given)
CCC1=C/C(=C\c2ccc3c(c2)OCO3)C(=O)S1
Nc1nc2nc(Cl)[nH]c2c(=O)[nH]1
CC(=O)Oc1c2c(c3c(c1CC=C(C)C)O[C@@]14C(=CC5CC1C(C)(C)OC4(C/C=C(\C)C(=O)O)C5=O)C3=O)OC(C)(CCC=C(C)C)C=C2 (stereo not given in full)
CC1CC[C@@]23CCC4(C)[C@@]5(C)CCC6C(C)(C)C(O)CC[C@@]6(C)C5C=C[C@@]4(OC2=O)C3C1C (stereo not given in full)
CCC1(C)Cc2c(sc3nc4n(c(=O)c23)CCCS4)CO1 (stereo not given)
O=C(C1=C(O)C(=O)N(Cc2ccccc2)C1c1cccnc1)c1ccco1 (stereo not given)
Cc1cccc(C(=O)Nc2ccc(CC(=O)O)cc2)c1
C=CCn1c(CSc2nc3ccccc3s2)nnc1SCC(=O)NCc1ccco1
COc1ccc2occ(C(=O)c3ccc(N=C(C)N(C)C)cc3)c2c1
CCN(CC)CCNC(=O)Cn1cnc2sc(C)c(S(=O)(=O)N3CCOCC3)c2c1=O
CC(=O)c1c(N2CCOCC2)nc(=S)n(Cc2ccccc2)c1C
CC(=NCc1ccco1)C1=C(O)c2ccccc2C1=O
S=C1SCN(CCN2CCOCC2)CN1Cc1ccccc1
CCOC(=O)C(CCOc1cccc(CC)c1)C(=O)OCC
N#CC1=C(N)Oc2cc(O)ccc2C1C1CCCCC1 (stereo not given)
COC(=O)CC1C(C)(C)C(OC(C)=O)C2CC3=C4CC(=O)OC(c5ccoc5)[C@]4(C)CCC3[C@@]1(C)C2=O (stereo not given in full)
CC(=O)NC(C(=O)NCC(N)=O)C(C)C (stereo not given) (Ac-[ξV]-Gly-NH2)
O=C(Oc1cc(OC(=O)c2ccccc2)c2c(c1)OC(c1ccc(OC(=O)c3ccccc3)c(OC(=O)c3ccccc3)c1)[C@@H](OC(=O)c1ccccc1)C2)c1ccccc1 (stereo not given in full)
CCCn1c(=O)c2ccccc2n2c(SCC(=O)/C(C#N)=C(\C)N)nnc12
O=c1c2ccccc2oc2nc(C3CCCCC3)n(Cc3ccco3)c(=O)c12
CN1CCCc2cc(C#N)c(=O)[nH]c21 2.48% [at 7.66 µM]
CC1(C)OC2CC3C4CCC5=CC(=O)CCC5(C)C4(F)C(O)CC3(C)[C@]2(C(=O)CCl)O1 (stereo not given in full)
CCOC(=O)c1ccc(NC(=O)CSc2nnc(COc3ccccc3OC)n2C)cc1
CC1(C)C(=O)Nc2ccccc2N1C(=O)COC(=O)Cn1cnc2ccccc2c1=O
C=C(C)C1CC=C(CO)CC1 (stereo not given)
CC(C)NC(=O)N1CC[C@@]2(CCCN(C(=O)c3cccn3C)C2)C1
CCOc1cccc(C(=O)Nc2cccnc2)c1
Cc1cccc(CC(=O)Nc2c3c(nn2-c2cccc(Cl)c2)CS(=O)C3)c1 (stereo not given)
C=C[C@](C)(O)CCC1C(=C)CCC2[C@@](C)(CO)CCC[C@@]12C (stereo not given in full)
CN(Cc1ccco1)c1ncncc1-c1ccoc1
Cc1cccc(-n2ncc3c(N4CCc5ccccc54)ncnc32)c1
O=C(O)c1ccc(COCC(F)(F)F)cc1
CC(=O)OCC(=O)[C@@]1(O)CCC2C3CCC4=CC(=O)CC[C@]4(C)C3C(=O)C[C@]21C (stereo not given in full)
COC(=O)c1cccc(NC(=O)CSc2nc(C)cc(=O)[nH]2)c1
CC(C)=CCC/C(C)=C/CC/C(C)=C/CC/C(C)=C/CO
O=C(CSc1nnc(-c2cccs2)n1-c1ccccc1)N1CCN(C(=O)c2ccco2)CC1
Cc1ccccc1-c1nc(N(C)Cc2ccco2)c2ccccc2n1
Cc1nnc(SCc2cc(=O)[nH]c(N3CCN(Cc4ccccc4)CC3)n2)s1
CC1O[C@@H](Oc2c(-c3ccc(O)c(O)c3)oc3cc(O)cc(O)c3c2=O)C(O)C(O)C1O (stereo not given in full)
CCOc1ccccc1Nc1nnc(SCc2ccc(C(=O)OC)o2)s1
O=C(NC1CCN(Cc2ccccc2)CC1)c1ccccc1F
O=c1c(O)c(-c2ccc(O)cc2)oc2ccccc12
CC(=O)NC1CC2CCCC(C1)N2CC(=O)Nc1ccccc1 (stereo not given)
COC(=O)N1CCC[C@@]2(CCN(C(=O)NC(C)C)C2)C1
